Experimental data: PubChem BioAssay (NCI)
Several values for one entry are separate records, joined by “and”; a condition that tells them apart may be missing. Identical values can stand only once. This is part of a sample that, as a whole, favours compounds with a hit. Of some 79,000 tested, about 15% had one in any assay. The source holds several records for some structures; these can differ, active in one and inactive in another. Activity calls are given as the source filed them. Rule as the data show it: active = growth inhibition above about 70%; inactive = the rest.

Tests used:
[1] = NCI Yeast Anticancer Drug Screen. Data for the rad50 strain (AID 155);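 also: 0% = growth of vehicle-only cultures of the same strain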; details: S. cerevisiae rad50 strain growth inhibition, stronger effect = higher value
In short: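 Inhibition values express reduced yeast growth in compound-treated cultures relative to vehicle-treated controls.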

[2] = NCI Yeast Anticancer Drug Screen. Data for the mec2-1 strain (AID 157); details: S. cerevisiae mec2-1 strain, stronger effect = higher value
In short: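 Growth inhibition is read against vehicle-treated controls after compound exposure of the mec2-1 yeast strain, which is defective in DNA damage repair or cell cycle control.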

[3] = NCI Yeast Anticancer Drug Screen. Data for the sgs1 mgt1 strain (AID 161);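 also: 0% = growth of cultures given vehicle only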; details: S. cerevisiae sgs1 mgt1 strain, stronger effect = higher value
In short: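 This yeast growth screen uses a strain with defined DNA-repair lesions; compound-treated growth is compared with vehicle-treated growth.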

[4] = NCI Yeast Anticancer Drug Screen. Data for the cln2 rad14 strain (AID 165);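 also: 0% = growth equal to vehicle treated cultures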; details: S. cerevisiae cln2 rad14 strain, stronger effect = higher value
In short: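 Growth inhibition, relative to vehicle-treated controls, is the read-out. The test organism is a yeast strain with defined genetic alterations, cln2 rad14.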

[5] = NCI Yeast Anticancer Drug Screen. Data for the bub3 strain (AID 167); details: S. cerevisiae bub3 mutant strain, stronger effect = higher value
In short: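 Steps: expose the mutant yeast strain to compound; grow alongside vehicle-treated cultures; measure growth; express inhibition against the vehicle cultures.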

[6] = NCI Yeast Anticancer Drug Screen. Data for the mlh1 rad18 strain (AID 175); details: S. cerevisiae mlh1 rad18 strain growth inhibition, stronger effect = higher value
In short: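 Cells of a genetically altered yeast strain, deficient in DNA damage repair, were treated with compound. Their growth was then compared with that of vehicle-treated cultures to give inhibition.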

[7] = at 5.0 µM (retest, dose inferred, filed as 0.5)
[8] = at 50.0 µM (retest, dose inferred, filed as 5.0)

| SMILES | growth inhibition [1, 7] | growth inhibition [1, 8] | growth inhibition ([1]; at 50.0 µM) | growth inhibition [2, 7] | growth inhibition [2, 8] | growth inhibition ([2]; at 50.0 µM) | growth inhibition [3, 7] | growth inhibition [3, 8] | growth inhibition ([3]; at 50.0 µM) | growth inhibition [4, 7] | growth inhibition [4, 8] | growth inhibition ([4]; at 50.0 µM) | growth inhibition [5, 7] | growth inhibition [5, 8] | growth inhibition ([5]; at 50.0 µM) | growth inhibition [6, 7] | growth inhibition [6, 8] | growth inhibition ([6]; at 50.0 µM) |
| --- | --- | --- | --- | --- | --- | --- | --- | --- | --- | --- | --- | --- | --- | --- | --- | --- | --- | --- |
| CCc1ccc([O-])c(C=NCCCN(C)CCCN=Cc2cc(C)ccc2[O-])c1.[Co+3].[N-]=[N+]=[N-] | -10% (inactive) | 7% (inactive) | 22.1% (inactive) | -8% (inactive) | 15% (inactive) | -12.9% (inactive) | -4% (inactive) | 6% (inactive) | 50.5% (inactive) | -20% (inactive) | 0% (inactive) | -34.5% (inactive) | 1% (inactive) | 8% (inactive) | -11.2% (inactive) | -4% (inactive) | -7% (inactive) | 0.85% (inactive) |
| C=C(CC(=O)O)C(=O)O (tested in a mixture with another compound) | -1% (inactive) | 0% (inactive) | -3.6% (inactive) and 99.4% (active) | 8% (inactive) | 0% (inactive) | 28% (inactive) and 99.5% (active) | -1% (inactive) | -1% (inactive) | -21.9% (inactive) and 98.8% (active) | 0% (inactive) | -2% (inactive) | 39% (inactive) and 99.6% (active) | -3% (inactive) | -4% (inactive) | -3.25% (inactive) and 99% (active) | 0% (inactive) | -1% (inactive) | 18.6% (inactive) and 99.2% (active) |
| O=[N+]([O-])c1cc(C(F)(F)F)cc2n[se]nc12 | 82% (active) | 98% (active) | 87.2% (active) | 81% (active) | 99% (active) | 93.3% (active) | 47% (inactive) | 100% (active) | 90.8% (active) | 49% (inactive) | 99% (active) | 90.8% (active) | 94% (active) | 97% (active) | 90.6% (active) | 75% (active) | 97% (active) | 90.5% (active) |
| COC(=O)C(CCCN=C(N)N[N+](=O)[O-])NC(=O)c1ccc2c(c1O)C(=O)c1ccccc1C2=O (centres undefined) | 8% (inactive) | 15% (inactive) | 71.6% (active) | 4% (inactive) | 11% (inactive) | 28.7% (inactive) | 6% (inactive) | 18% (inactive) | 68.6% (inactive) | -4% (inactive) | 3% (inactive) | 47.9% (inactive) | 2% (inactive) | 5% (inactive) | 14.5% (inactive) | 5% (inactive) | 20% (inactive) | 66.2% (inactive) |
| COc1ccc(C(Cc2ccc(Cl)c(Cl)c2)NCCO)cc1 (centres undefined) | -16% (inactive) | 37% (inactive) | 75% (active) | -5% (inactive) | -1% (inactive) | 23.3% (inactive) | -35% (inactive) | 27% (inactive) | 31.1% (inactive) | -2% (inactive) | 10% (inactive) | 11.9% (inactive) | 4% (inactive) | 32% (inactive) | 59.1% (inactive) | 3% (inactive) | 48% (inactive) | 86.2% (active) |
| Clc1c(CI)ccc(CI)c1Cl | 22% (inactive) | 79% (active) | 98.7% (active) | 60% (inactive) | 90% (active) | 97.2% (active) | 17% (inactive) | 74% (active) | 98.7% (active) | 34% (inactive) | 85% (active) | 54.3% (inactive) | 62% (inactive) | 89% (active) | 87.2% (active) | 82% (active) | 96% (active) | 97.5% (active) |
| CCN(Cc1ccccc1)CC(O)c1ccc(Cl)c(Cl)c1 (centres undefined) | -3% (inactive) | 99% (active) | 9.25% (inactive) | -1% (inactive) | 99% (active) | -12.7% (inactive) | -2% (inactive) | 99% (active) | 20.1% (inactive) | 2% (inactive) | 99% (active) | -23.4% (inactive) | 0% (inactive) | 98% (active) | 70.3% (active) | -1% (inactive) | 99% (active) | 3.6% (inactive) |
| CCN(CCCl)c1cc(CN(C)C)cc(NC(=O)c2ccc(C(=O)Nc3cccc(N(CCCl)NN)c3)cc2)c1 | -6% (inactive) | 91% (active) | 89.4% (active) | -5% (inactive) | 98% (active) | 98.2% (active) | 10% (inactive) | 98% (active) | -2.7% (inactive) | 1% (inactive) | 95% (active) | 56.2% (inactive) | -16% (inactive) | 92% (active) | 97.8% (active) | 25% (inactive) | 97% (active) | 98.5% (active) |
| Clc1ccc2c(NCCCCN3OC3c3ccccc3)ccnc2c1 (centres undefined) | 30% (inactive) | 67% (inactive) | 58.2% (inactive) | 22% (inactive) | 56% (inactive) | 48.6% (inactive) | 23% (inactive) | 57% (inactive) | 67.5% (inactive) | 11% (inactive) | 32% (inactive) | 11.3% (inactive) | 24% (inactive) | 43% (inactive) | 34.2% (inactive) | 30% (inactive) | 84% (active) | 35.2% (inactive) |
| O=C(O)/C=C\c1c[nH]c2ccccc12 | 10% (inactive) | 97% (active) | 75.8% (active) | -2% (inactive) | 89% (active) | 38.3% (inactive) | 2% (inactive) | 87% (active) | 60.2% (inactive) | -6% (inactive) | 89% (active) | 1.45% (inactive) | -2% (inactive) | 95% (active) | 50.8% (inactive) | -17% (inactive) | 97% (active) | 42.4% (inactive) |
| Fc1ccc(NP(=S)(Nc2ccc(F)cc2F)Nc2ccc(F)cc2F)c(F)c1 | 33% (inactive) | 99% (active) | 99.2% (active) | 42% (inactive) | 99% (active) | 99.3% (active) | 39% (inactive) | 99% (active) | 99% (active) | 56% (inactive) | 99% (active) | 98.7% (active) | 26% (inactive) | 99% (active) | 98.8% (active) | 30% (inactive) | 98% (active) | 99.2% (active) |
| CNC(=O)Oc1ccccc1/C=N\Sc1ccc(Cl)cc1 | -2% (inactive) | 21% (inactive) | 97.2% (active) | 1% (inactive) | 21% (inactive) | 99% (active) | 3% (inactive) | 43% (inactive) | 98.9% (active) | -4% (inactive) | 10% (inactive) | 82.8% (active) | -4% (inactive) | 6% (inactive) | 98.6% (active) | -2% (inactive) | 35% (inactive) | 99.2% (active) |
| O=[N+]([O-])/C=C/c1ccccc1 | 94% (active) | 99% (active) | 98% (active) | 85% (active) | 100% (active) | 99.2% (active) | 62% (inactive) | 99% (active) | 98% (active) | 64% (inactive) | 100% (active) | 98.3% (active) | 85% (active) | 99% (active) | 96.4% (active) | 71% (active) | 100% (active) | 98.1% (active) |
| O=S(=O)([O-])[O-].[Fe+2].c1ccc(/C(=N\Nc2ccccn2)c2ccccn2)cc1 | 3% (inactive) | 33% (inactive) | 12.9% (inactive) | -2% (inactive) | 39% (inactive) | 82.2% (active) | -4% (inactive) | 22% (inactive) | 16.1% (inactive) | -3% (inactive) | -8% (inactive) | 13.5% (inactive) | 1% (inactive) | 1% (inactive) | 1.75% (inactive) | -3% (inactive) | 7% (inactive) | 25.8% (inactive) |
| Ic1cccc2c1[se]c1ccccc12 | -8% (inactive) | 22% (inactive) | 25.2% (inactive) | 8% (inactive) | 20% (inactive) | -4.05% (inactive) | 0% (inactive) | 40% (inactive) | 6.7% (inactive) | 5% (inactive) | -28% (inactive) | -27.8% (inactive) | -3% (inactive) | 27% (inactive) | -11.3% (inactive) | 9% (inactive) | 75% (active) | 2.15% (inactive) |
| O=C(CI)NCc1ccccc1 | 22% (inactive) | 98% (active) | 97.8% (active) | 29% (inactive) | 99% (active) | 99.2% (active) | 41% (inactive) | 99% (active) | 99% (active) | 12% (inactive) | 99% (active) | 97.8% (active) | 31% (inactive) | 99% (active) | 99% (active) | 55% (inactive) | 99% (active) | 99.2% (active) |
| Cn1c2cccc(=O)c-2nc2ccccc21 | -14% (inactive) | 85% (active) | 82.5% (active) | 6% (inactive) | 62% (inactive) | 52.2% (inactive) | 1% (inactive) | 49% (inactive) | 21.3% (inactive) | -22% (inactive) | 34% (inactive) | -2.9% (inactive) | -12% (inactive) | 56% (inactive) | 41.9% (inactive) | 9% (inactive) | 77% (active) | 60% (inactive) |
| O=[As]c1ccc([N+](=O)[O-])cc1 (centres undefined) | 80% (active) | 100% (active) | 99.6% (active) | 89% (active) | 100% (active) | 99.7% (active) | 39% (inactive) | 99% (active) | 99.7% (active) | 58% (inactive) | 98% (active) | 98.9% (active) | 99% (active) | 100% (active) | 99.3% (active) | 89% (active) | 99% (active) | 99.5% (active) |
